# Bioassay records from PubChem.
# Compounds with a hit are over-represented: about 2.6% of the library has one in this group of screens.
# PHOSPHO1 inh: PubChem AID 1565; inhibition, % at 13.3 µM; recombinant PHOSPHO1, absorbance phosphatase assay; 1.1% of 290,000 active; Phosphoethanolamine/phosphocholine phosphatase (Homo sapiens), Q8TCT1; in the data active means inhibition above about 60%
# Target sequence (Q8TCT1 whole entry, looked up): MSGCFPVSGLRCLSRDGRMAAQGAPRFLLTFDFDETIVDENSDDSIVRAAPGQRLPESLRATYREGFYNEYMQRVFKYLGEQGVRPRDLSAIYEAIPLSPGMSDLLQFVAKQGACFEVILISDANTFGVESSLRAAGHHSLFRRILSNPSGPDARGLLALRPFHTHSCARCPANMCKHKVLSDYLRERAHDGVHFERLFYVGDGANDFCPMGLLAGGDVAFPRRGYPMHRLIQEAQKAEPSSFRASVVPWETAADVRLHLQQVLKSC
# PABP FP inh: PABP poly(A) RNA binding inhibitors, primary screen, biochemical, fluorescence polarization, uHTS; inhibition, % at 35 µM; 1% of 290,000 active; AID 2014, 2009;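 further: calls also rest on retests at 20 µM and on dose response follow-up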
# CRFBP-R2 block: antagonists of CRF-BP/CRF-R2 complex, primary screen, cell-based, HEK293, calcium dye fluorescence, uHTS | CRF-induced calcium fluorescence | inhibition, % at 11.8 µM | AID 588475, 2011 | 0.59% of 350,000 active;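 active means inhibition of the ligand-induced calcium signal above about 50% at the single tested concentration, limit read from the data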
# eIF4H FP inh: human eIF4H binding inhibitors, primary screen, translation initiation inhibitor project, biochemical, uHTS, fluorescence polarization; inhibition, % at 35 µM; eIF4H fluorescence polarization binding assay; AID 2012, 2009; 0.94% of 290,000 active; Eukaryotic translation initiation factor 4H (Homo sapiens), Q15056;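 further: calls also rest on retests at 20 µM and on dose response follow-up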
# PABP1 MLLE inh: inhibitors of PABP1 MLLE–PAM2 peptide binding, primary screen, biochemical, fluorescence polarization, FITC-PAM2, GST-MLLE; Polyadenylate-binding protein 1 (Homo sapiens), P11940; inhibition, % at 20 µM; 0.36% of 360,000 active; AID 588489, 2011; in the data active means inhibition above about 35%, passing the limit was not always enough;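 further: plate controls were DMSO wells with GST-MLLE for no effect and wells lacking GST-MLLE protein for full effect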
# * = called active by the depositor; ? = inconclusive; . = no result shown. Unless noted, how the calls were made is not given here.
SMILES,PHOSPHO1 inh,PABP FP inh,CRFBP-R2 block,eIF4H FP inh,PABP1 MLLE inh
O=C(/C=C/[C@H]1O[C@@H](n2ccc(=O)[nH]c2=O)[C@H](O)[C@@H]1O)NCc1ccco1,.,.,.,.,-13.3
O=C(c1cn(-c2ccccc2)nc1-c1cccs1)N1CCN(c2ccccn2)CC1,3.6,-3.7,-6.5,5.7,-2.9
COc1ccc(N2C(=O)/C(=C/c3cccs3)NC2=S)cc1,75.1*,1.4,-19.4,2.5,-10.8
Cc1ccc(C(=O)CNc2cccc([N+](=O)[O-])c2)cc1,-3.9,-8.2,18.5,52.4,41.2*
S=c1[nH]nc(CSc2nc3ccccc3s2)n1Cc1ccccc1,97.5*,-7.6,23.7,-3.9,-37.1
COc1ccc(C2C(C(=O)OCC(=O)N3CCCCC3)CCC(=O)N2c2ccc(OC)cc2)cc1 (stereo not drawn),67.5*,13.0,-0.2,8.8,-30.1
Cc1cc(=O)[nH]c(SCC(=O)c2ccccc2)c1C#N,15.8,68.8*,-6.6,80.8*,-66.3
Cc1ccc(C)c(S(=O)(=O)N2CCN(c3nc(-c4cccnc4)nc4ccccc34)CC2)c1,.,.,-6.6,.,-8.0
C[C@H](CO)N1C[C@H](C)[C@H](CN(C)S(=O)(=O)c2ccc(Cl)cc2)OCc2cnnn2CCCC1=O,.,.,-11.8,.,-0.2
CCc1nc2c(OCC(=O)C(C)(C)C)cccn2c1N(C)C(=O)c1ccc(C)cc1,.,.,.,.,0.6
COc1ccc(N=C(C)C2=C(O)CSC2=O)cc1,88.8*,3.6,2.0,-6.2,28.4
CN(NC(=O)Nc1ccccc1)c1cnn(C)c(=O)c1Cl,35.7,-6.4,119.5*,-2.8,-9.5
O=C1C[C@@H]2C(=O)N(c3ccccc3)C(=O)[C@@H]2[C@@H]2CN(S(=O)(=O)c3ccccc3)[C@@H](c3ccccc3)[C@H]12,.,.,.,.,-6.9
c1ccc2[nH]cnc2c1,.,.,7.6,.,-1.2
Cc1cc2cc(CNC(=O)c3ccc(C)c([N+](=O)[O-])c3)ccc2[nH]1,-6.1,30.5,17.1,10.5,43.3*
Cc1ccc(N=C2NC(=O)CS2)cc1,-49.5,6.8,4.4,-4.4,-22.1
CCN(C(=O)COC(=O)c1cc(-c2cccs2)nc2ccccc12)C1CCS(=O)(=O)C1 (stereo not drawn),62.9*,2.1,18.9,-4.7,-3.5
CCN1C(=O)/C(=C2/SC(C)=C(C)N2CC)SC1=S,79.8*,9.6,-8.7,-0.2,52.2*
CCOc1ccc2nc(NS(=O)(=O)Cc3ccccc3)sc2c1,11.6,-3.7,31.9,1.2,-91.4
COc1ccccc1Cc1nnc(NC(=O)C2CCN(C(=O)c3ccco3)CC2)s1,22.8,5.2,-2.3,-3.5,26.3
O=C(COC(=O)CCC(=O)c1cccs1)Nc1ccccc1C(F)(F)F,.,.,-1.6,.,-1.8
COc1cc(/C=C2\SC(N)=NC2=O)cc(Cl)c1O,-2.6,11.3*,-14.0,53.8,-111.2
O=C(COC(=O)C1CCN(S(=O)(=O)c2ccc3c(c2)OCCO3)CC1)NC1CCS(=O)(=O)C1 (stereo not drawn),.,.,114.7*,.,-2.5
CCOC(=O)C1(C)CCCN(C(=O)c2ccc(OC)cc2OC)C1 (stereo not drawn),.,.,.,.,4.9
CCn1c(O)c(N=NC(=O)CNC(=O)c2cccnc2)c2ccccc21,.,.,-5.1,.,2.3
SMILES,PHOSPHO1 inh,PABP FP inh,CRFBP-R2 block,eIF4H FP inh,PABP1 MLLE inh
CC(C)(C)NC(=O)/C(=C/c1ccccc1F)NC(=O)c1ccc([N+](=O)[O-])cc1,45.5,11.0,52.5*,11.8,1.1
CCOc1cc(/C=C2/C(=O)ON=C2C)ccc1OCc1ccccc1,-108.6,8.1*,-13.7,?,.
CC1CC(C)CN(S(=O)(=O)c2ccc(C(C)(C)C)cc2)C1 (stereo not drawn),24.9,79.6*,-10.0,5.0,1.0
COc1ccc(S(=O)(=O)N2CCCC(c3cc(C(=O)NCc4cccnc4)no3)C2)cc1 (stereo not drawn),.,.,.,.,-7.4
O=c1c(/C=N/Nc2ccccc2)c(Sc2nnnn2-c2ccccc2)nc2ccccn12,93.0*,?,-106.0,?,21.8
CN(C)c1ccc(-c2ccnc3c2CC(C)(C(=O)NCC2CC2)O3)cc1 (stereo not drawn),.,.,.,.,-6.5
O=C(Nc1ccc(N2CCOCC2)c(S(=O)(=O)Nc2ccc(Cl)cc2)c1)c1ccc(=O)[nH]n1,.,.,-1.9,.,-23.7
CCN(CC)c1ccc(/C=C2\C(=N)N3N=C(CC(=O)N4CCOCC4)SC3=NC2=O)cc1,38.5,?,-56.5,?,-150.8
COc1cc(CNn2c(C)n[nH]c2=S)cc(Cl)c1OCc1ccc(F)cc1,89.7*,0.3,-4.8,-3.2,-45.5
COc1ccc(-c2c[n+]3c4n2CCCCC4=C(c2ccccc2)C3)cc1,-59.4,11.8,51.9*,10.7,-7.0
CN[C@H](C)C(=O)NC[C@H]1O[C@@H](n2cc(C)c(=O)[nH]c2=O)C[C@@H]1O,.,.,-12.3,.,-0.1
CC(O)(c1ccc(F)c(F)c1)c1nc(-c2cc3ccccc3o2)cs1 (stereo not drawn),.,.,.,.,27.1
Cn1c(Oc2cccnc2CN2CCCC2)nc2cc(-c3cccc(C(F)(F)F)c3)sc2c1=O,.,.,.,.,-24.5
Cc1ccc(Cn2c(C(C)Nc3nc(-c4ccc(C)cc4)cs3)nc3cc(Cl)c(Cl)cc32)cc1 (stereo not drawn),-7.3,18.2,1.1,85.0*,2.0
CN(Cc1ccc(C(F)(F)F)cc1)C(=O)C1CCC(=O)N(C2CC2)C1 (stereo not drawn),51.4,-9.5,-2.9,11.6,4.7
CCN(Cc1ccccc1)C(c1cccc(C#N)c1)c1nnnn1C(C)(C)C (stereo not drawn),7.0,0.6,88.5*,5.6,9.2
OCCCCCNc1ncnc2ccccc12,1.5,-6.0,-6.7,-4.5,1.0
COc1ccc(/C=N/n2c(-c3n[nH]c4c3CCC4)n[nH]c2=S)cc1,19.7,4.7,100.3*,-8.4,-35.9
O=C1N=C(N2CCCCC2)SC1=C1CCCCC1,18.6,14.5,19.4,4.1,7.8
O=C(CSC1=NS(=O)(=O)c2cc(F)ccc2N1)Nc1ccccc1,.,.,4.6,.,5.4
Nc1ccc2c(O)cc(S(=O)(=O)O)cc2c1,.,.,25.3,.,48.6*
Cc1ccc(C(=O)NC(=S)NNS(=O)(=O)c2ccccc2)cc1,62.4*,7.1,-11.8,19.6,41.1*
